In the library only some 3.3% were active in any assay of this set; here they are far more common.
697 NFkB inh: inhibitors of the PMA/ionomycin-induced NF-kB reporter in 697 B cells; 697 B-cell NF-kB luciferase reporter, 16 h; inhibition, % at 4 µM; 330,000 compounds, 0.33% hits; in the data active = inhibition above about 35%
esBAF inh: inhibitors of esBAF chromatin remodeling in mouse ES cells | reporter increase, % at 12.5 µM | Bmi1-luciferase knock-in reporter, 24 h; 100% = twice the neutral-well signal | 350,000 compounds, 2% hits; in the data active = activation above about 40%;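 note: a rise in the Bmi1 reporter signal indicates esBAF inhibition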
Gli-Sufu antag: antagonists of Gli-Sufu signaling; AID 588413; 340,000 compounds, 0.74% hits; Sufu-KO-LIGHT fibroblasts, Gli luciferase reporter luminescence; inhibition, % at 5 µM;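 active = inhibition above about 55%, limit read from the data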
Jurkat NFkB inh: lowers PMA/ionomycin-induced NF-kB signal in Jurkat cells | 330,000 compounds, 0.53% hits | inhibition, % at 4 µM | AID 435003 | PMA/ionomycin-induced NF-kB luciferase reporter, luminescence; in the data active = inhibition above about 50%
SMARCA2 activ: increases SMARCA2 function in MMTV reporter cells. MG213 cells, MMTV-luciferase reporter, dexamethasone, overnight. activation, % at 9.1 µM. 370,000 compounds, 1% hits. AID 652017; in the data active = activation above about 7.8%
Of the large screens only hits and unclear results are named; the others gave an inactive call; ! = not confirmed by another sample.

CCCCC(=O)Nc1ccc(C(=O)Nc2nnc(COC)s2)cc1	SMARCA2 activ 7.8
Cc1ccc(C(=O)Nc2sc3c(c2C(=O)O)CCC(C)C3)o1 (stereo not drawn)	esBAF inh 49
COC(=O)c1sccc1NC(=O)Nc1cc(C)cc(C)c1	esBAF inh 79.8
O=C(/C=C/c1cccs1)Nc1sc2c(c1C(=O)O)CCCC2	esBAF inh 62
COc1cc(/C=C/c2ccc3cccc(O)c3n2)c(Br)cc1O	esBAF inh 40.5 (no result: Gli-Sufu antag)
CC(C)N(C(=O)CSc1ncnc2sc(-c3ccccc3)cc12)C(C)C	esBAF inh 59.4
C[C@@H]1CCCCO[C@@H](CN(C)C)[C@@H](C)CN([C@H](C)CO)C(=O)c2cc(NC(=O)Cc3ccccc3)ccc2O1	none (no result: 697 NFkB inh, Gli-Sufu antag, Jurkat NFkB inh, SMARCA2 activ)
O=C(NCCO)c1ccc(Oc2ccc(C(F)(F)F)cc2[N+](=O)[O-])cc1	none
Cc1nn(-c2ccc(N3CCCCC3)nn2)c(C)c1CCC(=O)Nc1cccc(F)c1	esBAF inh 64
CC(C)c1cn(CC[C@H]2CC[C@H](NC(=O)C3CCC3)[C@@H](CO)O2)nn1	none (no result: 697 NFkB inh, Gli-Sufu antag, Jurkat NFkB inh, SMARCA2 activ)
O=c1oc2ccc3ccccc3c2cc1-c1nnc(-c2ccccc2)o1	none
COc1ccccc1S(=O)(=O)N[C@H]1CC[C@@H](CCNC(=O)C2CC2)O[C@@H]1CO	none (no result: 697 NFkB inh, Gli-Sufu antag, Jurkat NFkB inh, SMARCA2 activ)
c1ccc(Nc2nc(NCc3ccco3)c3ccccc3n2)cc1	Gli-Sufu antag 56 (no result: esBAF inh)
Cc1c(CCC(=O)NCC(=O)NCC(=O)O)c(=O)oc2cc3oc4c(c3cc12)CCCC4	none
O=C(Nc1sc2c(c1C(=O)O)CCCC2)c1ccc(F)cc1	esBAF inh 68
CC1CCN(C(=O)CSCc2ccc(Cl)cc2)CC1	esBAF inh 49.4
CCCN1C[C@H](C)[C@@H](OC)CN(C)C(=O)c2ccc(NS(=O)(=O)c3ccccc3)cc2OC[C@H]1C	none (no result: 697 NFkB inh, Gli-Sufu antag, Jurkat NFkB inh, SMARCA2 activ)
Cc1ccccc1CN1CCNC(=O)C1CC(=O)NC1CCCCCCC1 (stereo not drawn)	none
COC(=O)c1ccc(-c2ccc(/C=N/NC(=O)CC3(C)OCCCO3)o2)cc1	esBAF inh inconclusive, SMARCA2 activ 7.8
C[C@@H]1CN([C@H](C)CO)C(=O)c2cc(NC(=O)Nc3ccc4c(c3)OCO4)ccc2O[C@@H](C)CCCCO[C@H]1CN(C)Cc1ccncc1	none (no result: 697 NFkB inh, Gli-Sufu antag, Jurkat NFkB inh, SMARCA2 activ)
Cc1cc(N2CCOCC2)nc2ccc(NC(=S)N3CCN(c4ccccc4)CC3)cc12	none (no result: esBAF inh)
N=C1C(c2nc3ccccc3[nH]2)=C(O)CN1c1ccc(CC(=O)O)cc1	none
O=C(O)/C=C\C(=O)Nc1ccccc1C#Cc1ccccc1	esBAF inh 56.3
Cc1cccc(Nc2nc(NCc3ccco3)c3ccccc3n2)c1	Gli-Sufu antag 82 (no result: 697 NFkB inh, esBAF inh, Jurkat NFkB inh)
O=C(/C=C/Nc1cccc(C(F)(F)F)c1)c1ccc(Oc2ncccn2)cc1	esBAF inh 49.4
C[C@H](CO)N1C[C@H](C)[C@@H](CN(C)Cc2ccc(-c3ccccc3)cc2)Oc2c(NC(=O)Nc3ccc4c(c3)OCO4)cccc2C1=O	esBAF inh 43.1!
NS(=O)(=O)c1ccc(N/N=C/C=C/c2ccccc2[N+](=O)[O-])cc1	esBAF inh 83.1
CC(C)C#Cc1cnc2c(c1)C(=O)N([C@@H](C)CO)C[C@@H](C)[C@@H](CN(C)C(=O)c1cccnc1)O2	none (no result: 697 NFkB inh, Gli-Sufu antag, Jurkat NFkB inh, SMARCA2 activ)
O=C(CC1CC1)N1[C@@H](CO)[C@@H]2c3ccccc3N(S(=O)(=O)c3ccccc3)C[C@@H]21	none (no result: 697 NFkB inh, Gli-Sufu antag, Jurkat NFkB inh, SMARCA2 activ)
CC(C)OC(=O)CSc1nc(N)c(C#N)cc1C#N	none (no result: esBAF inh)
O=C(Nc1ccccc1F)c1cccc(C(=O)Nc2ccccc2F)c1	none (no result: esBAF inh)
CCOc1ccc(NC(=O)c2cccc3ccccc23)cc1	esBAF inh 42.6 (no result: Gli-Sufu antag)
O=C(NC1CCCCC1)N[C@H]1CC[C@H](CCNS(=O)(=O)c2ccc(F)cc2)O[C@@H]1CO	none (no result: 697 NFkB inh, Gli-Sufu antag, Jurkat NFkB inh, SMARCA2 activ)
COC(=O)[C@H](Cc1ccccc1)NC(=O)c1cc(COc2c(F)cccc2F)on1	esBAF inh 52
CC(C)CC1C(=O)N(Cc2cn(CCC3OCCCO3)nn2)CCS(=O)(=O)N1Cc1ccc(-c2ccc(Cl)nc2)cc1 (stereo not drawn)	esBAF inh 58.2 (no result: 697 NFkB inh, Gli-Sufu antag, Jurkat NFkB inh)
Cc1cccc(N=c2oc3cc(O)ccc3cc2C(N)=O)c1	esBAF inh 57.8
OCC1CCCN(C(=S)Nc2ccc(Nc3ccccc3)cc2)C1 (stereo not drawn)	esBAF inh 47
O=C(OCC(=O)c1ccc(Br)s1)c1ccc(O)cc1	esBAF inh 75.8
CC1=C(C(=O)Nc2ccccn2)C(c2ccc(Cl)cc2)NC(=S)N1 (stereo not drawn)	esBAF inh 44 (no result: Gli-Sufu antag)
COc1ccc(N2CCN(C(=O)CSc3nnc4n3C(C)(C)Cc3ccccc3-4)CC2)cc1	none
Cc1nnc(SCC(=O)N/N=C/c2cn(-c3ccccc3)nc2-c2ccccc2)n1-c1ccccc1	esBAF inh 63
CN(C)S(=O)(=O)c1cccc(NC(=O)CNc2cccc(S(=O)(=O)N3CCCCC3)c2)c1	none (no result: 697 NFkB inh, Gli-Sufu antag, Jurkat NFkB inh)
Cc1ccc(N=C2N=C(N)c3ccccc32)cc1C	esBAF inh 55.2
O=C(c1cc2ccccc2oc1=O)N(Cc1ccccc1)Cc1ccc2c(c1)OCO2	none
CC(C)S(=O)(=O)c1ccc(C(=O)Nc2ccc(F)cc2F)cn1	none (no result: esBAF inh)
O=C(Nc1ccccc1F)c1cnccn1	none
O=C(C[C@@H]1CC[C@H]2[C@@H](COC[C@@H](O)CN2Cc2nccs2)O1)NCc1ccc(Cl)cc1	none (no result: 697 NFkB inh, Gli-Sufu antag, Jurkat NFkB inh, SMARCA2 activ)
CC(=O)n1c2ccccc2c2ccccc21	none
O=C(O)c1cc(-c2ccc(/C=C3/SC(=S)N(Cc4ccccc4)C3=O)o2)ccc1Cl	esBAF inh 54 (no result: 697 NFkB inh, Jurkat NFkB inh)
Cc1noc(C)c1NC(=O)Nc1ccc2c(c1)C(=O)N([C@H](C)CO)C[C@@H](C)[C@H](CN(C)C(=O)Nc1ccc(F)cc1)O2	none (no result: 697 NFkB inh, Gli-Sufu antag, Jurkat NFkB inh, SMARCA2 activ)
CCC(=NCc1ccccc1)c1c(C(F)(F)F)[nH]n(-c2nc3ccccc3s2)c1=O	none
O=C(Nc1ccccn1)c1sc2cc([N+](=O)[O-])ccc2c1Cl	esBAF inh 42
COc1ccc(CNc2ccc(-c3ccc(OC)cc3)nn2)cc1	esBAF inh 44.7
CCOc1ccc(/C=N/NC(=O)c2ccoc2C)cc1OC	esBAF inh 48
O=C(c1ccccc1)N1C[C@@H]2[C@H](c3ccccc31)[C@H](CO)N2C(=O)c1cccc(F)c1	none (no result: 697 NFkB inh, Gli-Sufu antag, Jurkat NFkB inh, SMARCA2 activ)
COc1ccc(NC(=O)Nc2cccc3c2O[C@@H](CN(C)Cc2ccncc2)[C@@H](C)CN([C@@H](C)CO)C3=O)cc1	none (no result: 697 NFkB inh, Gli-Sufu antag, Jurkat NFkB inh, SMARCA2 activ)
Cc1cc(C)c2c(ccc3ccccc32)n1	none (no result: 697 NFkB inh, esBAF inh, Jurkat NFkB inh)
O=C(Nc1nc2ccc(F)cc2s1)c1ccc([N+](=O)[O-])o1	esBAF inh 88.5 (no result: 697 NFkB inh, Gli-Sufu antag, Jurkat NFkB inh)
Cc1cc(N2CCOCC2)nc2ccc(Cl)cc12	esBAF inh 57
CC(=O)Nc1cccc(-c2csc(C(O)c3ccc(F)cc3)n2)c1 (stereo not drawn)	none (no result: 697 NFkB inh, Gli-Sufu antag, Jurkat NFkB inh)
